# Results: article PMC7862700, “An all-to-all approach to the identification of sequence-specific readers for epigenetic DNA modifications on cytosine”
# What was measured:
# Assay in all cases: DAPPL (digital affinity profiling via proximity ligation, sequencing); 10 mM Tris-HCl pH 7.5, 50 mM NaCl, 1 mM DTT, 4% glycerol, room temperature, 30 min; GST-TFs on glutathione beads, 16-mer random dsDNA library, 0.1% formaldehyde crosslink after washing; high values mean tight binding
# FEV = target: T1, FEV (Homo sapiens, UniProt Q99581 1-238); details: protein: recombinant; tags: N-terminal GST; dsDNA, one strand shown
# T1 sequence: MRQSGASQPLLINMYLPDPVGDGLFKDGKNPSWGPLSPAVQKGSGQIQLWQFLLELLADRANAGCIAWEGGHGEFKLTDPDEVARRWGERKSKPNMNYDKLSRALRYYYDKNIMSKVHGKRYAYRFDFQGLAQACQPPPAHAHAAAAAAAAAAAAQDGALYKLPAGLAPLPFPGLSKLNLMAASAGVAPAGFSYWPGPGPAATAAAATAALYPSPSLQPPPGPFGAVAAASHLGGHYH
# How it was run: (§1)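 Human transcription factors were made in yeast as GST fusions, captured on glutathione beads and barcoded with DNA. With a tag-only sample included, the pool was incubated with 200 nmole of a random double-stranded 16-mer DNA library in Tris/NaCl/DTT/glycerol buffer at room temperature for 30 min, then crosslinked with 0.1% formaldehyde after washing, ligated by proximity, amplified and sequenced. For binding signal, each hexamer's read frequency for a factor is divided by its frequency for the tag-only sample.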
# ETV5 = ETV5 (Homo sapiens, UniProt P41161 1-510); details: protein: recombinant; tags: N-terminal GST; dsDNA, one strand shown
# How it was run: as §1
# HSF1 = HSF1 (Homo sapiens, UniProt Q00613 1-529); details: protein: recombinant; tags: N-terminal GST; chain copies: 3; dsDNA, one strand shown
# How it was run: as §1
# SPIC = target: T2, SPIC (Homo sapiens, UniProt Q8N5J4 1-248); details: protein: recombinant; tags: N-terminal GST; dsDNA, one strand shown
# T2 sequence: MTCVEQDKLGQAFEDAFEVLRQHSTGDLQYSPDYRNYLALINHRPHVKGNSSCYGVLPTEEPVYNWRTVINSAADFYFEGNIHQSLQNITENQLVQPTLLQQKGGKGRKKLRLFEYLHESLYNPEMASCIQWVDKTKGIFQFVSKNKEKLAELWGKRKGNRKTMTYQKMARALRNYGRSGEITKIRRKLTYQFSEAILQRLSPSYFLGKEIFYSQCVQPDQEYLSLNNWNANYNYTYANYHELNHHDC
# How it was run: as §1
# ELF4 = ELF4 (Homo sapiens, UniProt Q99607 1-663); details: protein: recombinant; tags: N-terminal GST; dsDNA, one strand shown
# How it was run: as §1
# ELK4 = target: T3, ELK4 (Homo sapiens, UniProt P28324-2 1-405); details: protein: recombinant; tags: N-terminal GST; dsDNA, one strand shown
# T3 sequence: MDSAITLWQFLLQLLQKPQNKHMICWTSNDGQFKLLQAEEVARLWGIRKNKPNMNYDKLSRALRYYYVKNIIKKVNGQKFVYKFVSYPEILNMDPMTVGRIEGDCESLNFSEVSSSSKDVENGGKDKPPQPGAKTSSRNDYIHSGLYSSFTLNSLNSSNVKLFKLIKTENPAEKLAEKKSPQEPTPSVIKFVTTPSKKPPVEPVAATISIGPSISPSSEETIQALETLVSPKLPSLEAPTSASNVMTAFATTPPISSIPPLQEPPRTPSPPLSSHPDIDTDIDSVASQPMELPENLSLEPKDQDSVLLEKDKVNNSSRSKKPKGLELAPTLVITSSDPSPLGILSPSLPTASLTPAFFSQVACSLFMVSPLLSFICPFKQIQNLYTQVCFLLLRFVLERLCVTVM
# How it was run: as §1
# ETV2 = target: T4, ETV2 (Homo sapiens, UniProt O00321 1-342); details: protein: recombinant; tags: N-terminal GST; dsDNA, one strand shown
# T4 sequence: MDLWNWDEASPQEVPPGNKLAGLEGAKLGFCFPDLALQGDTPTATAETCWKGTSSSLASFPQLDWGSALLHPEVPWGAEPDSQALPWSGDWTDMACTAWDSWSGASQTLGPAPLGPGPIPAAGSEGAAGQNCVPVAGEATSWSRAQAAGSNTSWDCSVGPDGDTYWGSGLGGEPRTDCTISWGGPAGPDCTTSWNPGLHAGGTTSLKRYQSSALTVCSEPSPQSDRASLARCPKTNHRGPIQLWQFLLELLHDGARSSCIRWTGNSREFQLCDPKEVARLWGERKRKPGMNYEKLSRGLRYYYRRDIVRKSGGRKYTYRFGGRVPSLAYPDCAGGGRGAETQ
# How it was run: as §1
# ELF3 = target: T5, ELF3 (Homo sapiens, UniProt P78545 1-371); details: protein: recombinant; tags: N-terminal GST; dsDNA, one strand shown
# T5 sequence: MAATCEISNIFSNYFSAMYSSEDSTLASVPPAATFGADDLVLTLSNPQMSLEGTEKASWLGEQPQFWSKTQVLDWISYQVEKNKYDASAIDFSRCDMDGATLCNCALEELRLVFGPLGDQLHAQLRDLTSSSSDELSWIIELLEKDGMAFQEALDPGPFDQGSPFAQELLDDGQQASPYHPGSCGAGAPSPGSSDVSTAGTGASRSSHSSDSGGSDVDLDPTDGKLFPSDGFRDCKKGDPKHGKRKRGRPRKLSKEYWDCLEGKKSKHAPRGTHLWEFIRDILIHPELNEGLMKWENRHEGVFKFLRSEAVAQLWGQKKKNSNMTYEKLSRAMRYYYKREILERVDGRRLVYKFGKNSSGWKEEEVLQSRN
# How it was run: as §1
# CRX = CRX (Homo sapiens, UniProt O43186 1-299); details: protein: recombinant; tags: N-terminal GST; dsDNA, one strand shown
# How it was run: as §1
# ETV1 = ETV1 (Homo sapiens, UniProt P50549 1-477); details: protein: recombinant; tags: N-terminal GST; dsDNA, one strand shown
# How it was run: as §1
# ERF = target: T6, ERF (Homo sapiens, UniProt P50548 1-548); details: protein: recombinant; tags: N-terminal GST; dsDNA, one strand shown
# T6 sequence: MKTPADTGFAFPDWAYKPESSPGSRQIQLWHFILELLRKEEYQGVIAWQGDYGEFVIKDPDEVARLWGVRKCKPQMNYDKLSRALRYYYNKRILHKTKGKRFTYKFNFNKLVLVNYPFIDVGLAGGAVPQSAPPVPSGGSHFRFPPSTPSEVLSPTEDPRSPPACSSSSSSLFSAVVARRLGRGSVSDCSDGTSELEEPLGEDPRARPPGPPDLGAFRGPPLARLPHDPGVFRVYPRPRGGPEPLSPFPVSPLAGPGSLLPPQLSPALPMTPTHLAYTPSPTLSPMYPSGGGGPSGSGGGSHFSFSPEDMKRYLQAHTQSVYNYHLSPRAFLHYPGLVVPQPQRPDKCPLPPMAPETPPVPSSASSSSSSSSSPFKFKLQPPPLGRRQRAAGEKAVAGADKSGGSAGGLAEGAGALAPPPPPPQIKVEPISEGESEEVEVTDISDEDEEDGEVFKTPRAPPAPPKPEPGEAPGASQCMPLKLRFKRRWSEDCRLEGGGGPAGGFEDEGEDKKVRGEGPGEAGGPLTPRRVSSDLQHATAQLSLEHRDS
# How it was run: as §1
# ETV3L = target: T7, ETV3L (Homo sapiens, UniProt Q6ZN32 1-361); details: protein: recombinant; tags: N-terminal GST; dsDNA, one strand shown
# T7 sequence: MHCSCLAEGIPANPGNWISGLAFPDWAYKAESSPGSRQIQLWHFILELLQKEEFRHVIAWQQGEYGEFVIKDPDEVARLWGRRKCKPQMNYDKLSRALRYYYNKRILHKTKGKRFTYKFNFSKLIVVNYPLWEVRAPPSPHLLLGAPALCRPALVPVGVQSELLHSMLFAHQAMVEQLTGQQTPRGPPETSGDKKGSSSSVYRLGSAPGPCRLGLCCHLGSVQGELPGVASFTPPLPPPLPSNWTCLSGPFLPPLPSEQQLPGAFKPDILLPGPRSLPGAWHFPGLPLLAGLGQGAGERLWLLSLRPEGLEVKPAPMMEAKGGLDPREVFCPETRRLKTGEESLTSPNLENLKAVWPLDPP
# How it was run: as §1
# ETS2 = target: T8, ETS2 (Homo sapiens, UniProt P15036 1-469); details: protein: recombinant; tags: N-terminal GST; dsDNA, one strand shown
# T8 sequence: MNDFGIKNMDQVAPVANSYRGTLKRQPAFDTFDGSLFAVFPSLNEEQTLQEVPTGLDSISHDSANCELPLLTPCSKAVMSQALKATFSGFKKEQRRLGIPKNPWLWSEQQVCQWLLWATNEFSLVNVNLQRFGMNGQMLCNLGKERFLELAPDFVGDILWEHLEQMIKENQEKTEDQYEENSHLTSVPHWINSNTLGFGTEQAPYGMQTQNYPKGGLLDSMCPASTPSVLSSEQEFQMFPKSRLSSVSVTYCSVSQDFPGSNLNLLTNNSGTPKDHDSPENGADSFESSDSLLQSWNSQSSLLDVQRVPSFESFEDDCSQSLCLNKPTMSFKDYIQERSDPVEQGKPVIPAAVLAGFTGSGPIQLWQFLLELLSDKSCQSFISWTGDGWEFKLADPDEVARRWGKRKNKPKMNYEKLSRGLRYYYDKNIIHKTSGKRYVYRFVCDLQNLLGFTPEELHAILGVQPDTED
# How it was run: as §1
# SPDEF = target: T9, SPDEF (Homo sapiens, UniProt O95238 1-335); details: protein: recombinant; tags: N-terminal GST; dsDNA, one strand shown
# T9 sequence: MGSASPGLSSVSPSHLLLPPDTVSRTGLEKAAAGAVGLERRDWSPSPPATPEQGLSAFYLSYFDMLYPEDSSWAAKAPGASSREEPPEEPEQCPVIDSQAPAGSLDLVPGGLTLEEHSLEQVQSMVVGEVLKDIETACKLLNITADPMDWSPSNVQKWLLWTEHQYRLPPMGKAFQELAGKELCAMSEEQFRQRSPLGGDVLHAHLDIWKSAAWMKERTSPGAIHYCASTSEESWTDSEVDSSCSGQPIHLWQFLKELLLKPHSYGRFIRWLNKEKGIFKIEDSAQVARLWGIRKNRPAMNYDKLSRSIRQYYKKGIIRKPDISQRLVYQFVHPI
# How it was run: as §1
# ETV7 = target: T10, ETV7 (Homo sapiens, UniProt Q9Y603 1-341); details: protein: recombinant; tags: N-terminal GST; dsDNA, one strand shown
# T10 sequence: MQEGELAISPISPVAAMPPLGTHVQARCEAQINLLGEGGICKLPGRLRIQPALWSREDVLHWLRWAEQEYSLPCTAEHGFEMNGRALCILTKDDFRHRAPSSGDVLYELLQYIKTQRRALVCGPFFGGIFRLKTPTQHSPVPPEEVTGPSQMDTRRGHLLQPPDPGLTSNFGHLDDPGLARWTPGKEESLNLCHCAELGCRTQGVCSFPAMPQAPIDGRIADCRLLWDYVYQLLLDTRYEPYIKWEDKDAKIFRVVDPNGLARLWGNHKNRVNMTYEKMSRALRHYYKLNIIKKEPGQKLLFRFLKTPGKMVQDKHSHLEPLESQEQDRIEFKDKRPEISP
# How it was run: as §1
# ELF5 = target: T11, ELF5 (Homo sapiens, UniProt Q9UKW6-2 1-255); details: protein: recombinant; tags: N-terminal GST; dsDNA, one strand shown
# T11 sequence: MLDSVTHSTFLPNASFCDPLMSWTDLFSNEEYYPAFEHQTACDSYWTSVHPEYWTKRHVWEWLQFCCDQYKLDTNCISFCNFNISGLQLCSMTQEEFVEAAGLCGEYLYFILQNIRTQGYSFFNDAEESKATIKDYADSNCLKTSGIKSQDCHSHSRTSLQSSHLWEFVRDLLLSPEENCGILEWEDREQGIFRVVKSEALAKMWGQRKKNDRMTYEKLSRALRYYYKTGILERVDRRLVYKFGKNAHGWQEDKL
# How it was run: as §1
# ETV3 = target: T12, ETV3 (Homo sapiens, UniProt P41162-2 1-143); details: protein: recombinant; tags: N-terminal GST; dsDNA, one strand shown
# T12 sequence: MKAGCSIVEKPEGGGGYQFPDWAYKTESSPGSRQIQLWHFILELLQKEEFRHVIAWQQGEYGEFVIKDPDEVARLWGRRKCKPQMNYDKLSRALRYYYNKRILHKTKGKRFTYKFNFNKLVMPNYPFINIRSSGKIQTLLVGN
# How it was run: as §1
# ETV6 = ETV6 (Homo sapiens, UniProt P41212 1-452); details: protein: recombinant; tags: N-terminal GST; dsDNA, one strand shown
# How it was run: as §1
# Sequence of ETV1 (P50549 whole entry): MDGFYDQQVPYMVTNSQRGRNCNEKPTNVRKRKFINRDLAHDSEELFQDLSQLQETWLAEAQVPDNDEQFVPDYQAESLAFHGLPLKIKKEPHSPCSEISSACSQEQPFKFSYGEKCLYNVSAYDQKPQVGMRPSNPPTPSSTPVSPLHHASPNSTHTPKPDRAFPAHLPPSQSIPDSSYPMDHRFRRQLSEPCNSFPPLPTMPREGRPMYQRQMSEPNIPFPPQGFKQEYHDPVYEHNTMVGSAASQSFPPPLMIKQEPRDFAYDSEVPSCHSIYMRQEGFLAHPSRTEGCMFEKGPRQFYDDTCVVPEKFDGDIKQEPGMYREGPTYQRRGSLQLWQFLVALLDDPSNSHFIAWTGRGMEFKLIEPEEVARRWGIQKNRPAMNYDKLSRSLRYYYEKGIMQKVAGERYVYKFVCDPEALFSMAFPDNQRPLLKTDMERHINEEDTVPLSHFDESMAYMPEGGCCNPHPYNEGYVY
# Sequence of ELF4 (Q99607 whole entry): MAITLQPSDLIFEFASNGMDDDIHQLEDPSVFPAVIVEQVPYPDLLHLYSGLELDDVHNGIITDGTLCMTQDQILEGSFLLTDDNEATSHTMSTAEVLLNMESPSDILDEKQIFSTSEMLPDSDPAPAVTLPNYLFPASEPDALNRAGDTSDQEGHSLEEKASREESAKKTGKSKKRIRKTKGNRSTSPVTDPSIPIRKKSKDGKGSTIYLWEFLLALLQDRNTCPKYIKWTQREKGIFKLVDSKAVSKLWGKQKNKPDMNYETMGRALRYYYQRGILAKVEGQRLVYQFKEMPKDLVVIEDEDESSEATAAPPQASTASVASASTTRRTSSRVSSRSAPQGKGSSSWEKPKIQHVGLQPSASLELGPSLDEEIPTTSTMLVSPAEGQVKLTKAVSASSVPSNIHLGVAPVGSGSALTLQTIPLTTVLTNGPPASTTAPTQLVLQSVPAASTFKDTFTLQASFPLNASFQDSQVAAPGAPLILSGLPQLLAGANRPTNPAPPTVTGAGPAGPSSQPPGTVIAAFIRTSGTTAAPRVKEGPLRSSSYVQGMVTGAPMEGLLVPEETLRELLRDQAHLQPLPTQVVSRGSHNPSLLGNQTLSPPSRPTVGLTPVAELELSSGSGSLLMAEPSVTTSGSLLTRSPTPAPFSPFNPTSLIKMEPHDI
# Sequence of CRX (O43186 whole entry): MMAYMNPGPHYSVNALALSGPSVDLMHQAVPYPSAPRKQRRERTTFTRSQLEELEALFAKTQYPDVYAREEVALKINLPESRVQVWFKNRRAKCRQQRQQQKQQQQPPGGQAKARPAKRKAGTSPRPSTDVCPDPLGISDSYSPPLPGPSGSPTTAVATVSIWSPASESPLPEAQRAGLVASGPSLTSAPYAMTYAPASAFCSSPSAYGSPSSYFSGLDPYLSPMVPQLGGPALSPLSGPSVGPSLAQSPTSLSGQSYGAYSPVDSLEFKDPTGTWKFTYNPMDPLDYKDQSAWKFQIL
# Sequence of HSF1 (Q00613 whole entry): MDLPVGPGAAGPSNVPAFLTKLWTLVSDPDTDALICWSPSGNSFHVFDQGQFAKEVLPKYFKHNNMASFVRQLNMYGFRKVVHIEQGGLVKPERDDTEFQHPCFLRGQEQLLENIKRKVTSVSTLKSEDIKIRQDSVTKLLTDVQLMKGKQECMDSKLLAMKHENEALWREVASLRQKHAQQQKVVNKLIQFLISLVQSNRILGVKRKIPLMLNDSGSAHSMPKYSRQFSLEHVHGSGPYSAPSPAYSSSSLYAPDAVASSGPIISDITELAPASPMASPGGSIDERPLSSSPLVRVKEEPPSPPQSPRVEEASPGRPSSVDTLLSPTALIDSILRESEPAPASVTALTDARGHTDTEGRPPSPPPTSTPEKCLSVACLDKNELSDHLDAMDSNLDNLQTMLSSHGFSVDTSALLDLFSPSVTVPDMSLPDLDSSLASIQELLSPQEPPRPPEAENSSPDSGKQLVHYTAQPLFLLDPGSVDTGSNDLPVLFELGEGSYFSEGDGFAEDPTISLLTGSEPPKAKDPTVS
# Sequence of ETV6 (P41212 whole entry): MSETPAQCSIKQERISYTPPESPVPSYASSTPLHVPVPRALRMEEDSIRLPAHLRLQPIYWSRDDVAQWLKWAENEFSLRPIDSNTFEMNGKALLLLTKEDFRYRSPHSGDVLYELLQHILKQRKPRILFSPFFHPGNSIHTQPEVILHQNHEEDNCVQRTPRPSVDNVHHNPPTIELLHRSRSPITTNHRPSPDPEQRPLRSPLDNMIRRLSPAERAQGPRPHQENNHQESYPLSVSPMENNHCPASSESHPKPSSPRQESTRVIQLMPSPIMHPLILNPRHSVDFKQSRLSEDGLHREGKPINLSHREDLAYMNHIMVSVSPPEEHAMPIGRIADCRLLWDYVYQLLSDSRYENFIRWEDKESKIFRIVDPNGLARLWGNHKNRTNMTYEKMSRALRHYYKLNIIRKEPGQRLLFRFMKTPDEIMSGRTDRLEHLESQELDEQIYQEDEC
# Sequence of ETV5 (P41161 whole entry): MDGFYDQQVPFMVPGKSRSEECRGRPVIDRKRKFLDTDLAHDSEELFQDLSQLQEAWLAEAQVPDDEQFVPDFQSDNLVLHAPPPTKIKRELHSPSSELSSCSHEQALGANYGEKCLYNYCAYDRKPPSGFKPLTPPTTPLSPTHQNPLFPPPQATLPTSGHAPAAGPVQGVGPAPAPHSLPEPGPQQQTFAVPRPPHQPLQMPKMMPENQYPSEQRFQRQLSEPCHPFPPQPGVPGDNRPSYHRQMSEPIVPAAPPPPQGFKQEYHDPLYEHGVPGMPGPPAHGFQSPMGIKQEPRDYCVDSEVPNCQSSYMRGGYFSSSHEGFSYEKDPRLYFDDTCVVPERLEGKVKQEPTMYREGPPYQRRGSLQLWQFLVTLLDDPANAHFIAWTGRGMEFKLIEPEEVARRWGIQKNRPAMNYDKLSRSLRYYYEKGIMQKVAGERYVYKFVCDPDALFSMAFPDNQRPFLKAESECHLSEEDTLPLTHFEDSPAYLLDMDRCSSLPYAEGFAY
sequence,measurement,setting,value
GCTTCC,binding signal,FEV,"4.3 fold enrichment (6-mer frequency, TF over GST control)"
same,binding signal,ETV5,"3.97 fold enrichment (6-mer frequency, TF over GST control)"
same,binding signal,HSF1,"1.47 fold enrichment (6-mer frequency, TF over GST control)"
same,binding signal,SPIC,"3.3 fold enrichment (6-mer frequency, TF over GST control)"
same,binding signal,ELF4,"3.18 fold enrichment (6-mer frequency, TF over GST control)"
same,binding signal,ELK4,"2.98 fold enrichment (6-mer frequency, TF over GST control)"
same,binding signal,ETV2,"3.44 fold enrichment (6-mer frequency, TF over GST control)"
same,binding signal,ELF3,"3.14 fold enrichment (6-mer frequency, TF over GST control)"
same,binding signal,CRX,"1.19 fold enrichment (6-mer frequency, TF over GST control)"
same,binding signal,ETV1,"3.62 fold enrichment (6-mer frequency, TF over GST control)"
same,binding signal,ERF,"3.06 fold enrichment (6-mer frequency, TF over GST control)"
same,binding signal,ETV3L,"3.36 fold enrichment (6-mer frequency, TF over GST control)"
same,binding signal,ETS2,"3.56 fold enrichment (6-mer frequency, TF over GST control)"
same,binding signal,SPDEF,"3.67 fold enrichment (6-mer frequency, TF over GST control)"
same,binding signal,ETV7,"3.14 fold enrichment (6-mer frequency, TF over GST control)"
same,binding signal,ELF5,"4.78 fold enrichment (6-mer frequency, TF over GST control)"
same,binding signal,ETV3,"3.8 fold enrichment (6-mer frequency, TF over GST control)"
same,binding signal,ETV6,"4.28 fold enrichment (6-mer frequency, TF over GST control)"
